The record followed here is PubChem BioAssay (NCATS).

Molecules are shown by their SMILES. Inconclusive results are not listed. A number with no mark means an inactive call. The source made the active and inactive calls. The call rests on the fitted dose curve; in most records, active means well fitted curve in the direction sought with a large enough effect; inconclusive means small, poorly fitted or top-dose-only effect, or another doubt; inactive means no such curve, though single readings can be large; an effect the other way counts as inactive or inconclusive.

The first experiment deals with Luciferin 4-monooxygenase (Photinus pyralis) (UniProt P08659). Briefly: Biochemical firefly luciferase enzyme assay for NPC (AID 624030). Further: nearly all actives have a fitted effect of over 70% in size. Further: potency means the concentration at half of the fitted maximal effect.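 On activity change, negative = inhibition: purified P. pyralis luciferase at 10 nM with luciferin and ATP substrate; 0% = DMSO and -100% = full luciferase inhibition by PTC124 control.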 The settings on record: purified P. pyralis luciferase, luminescence, 5 min; series mostly up to 58.6 µM; activity change, negative = inhibition: at the top concentration. In outline: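 Purified P. pyralis luciferase at 10 nM in 50 mM Tris Acetate (final), luminescence read within 5 minutes of enzyme addition to compounds. Activity normalised to PTC124 versus DMSO; concentration-response curves classed by r2, magnitude and activity.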
Luciferin 4-monooxygenase (Photinus pyralis), sequence (P08659 whole entry, looked up): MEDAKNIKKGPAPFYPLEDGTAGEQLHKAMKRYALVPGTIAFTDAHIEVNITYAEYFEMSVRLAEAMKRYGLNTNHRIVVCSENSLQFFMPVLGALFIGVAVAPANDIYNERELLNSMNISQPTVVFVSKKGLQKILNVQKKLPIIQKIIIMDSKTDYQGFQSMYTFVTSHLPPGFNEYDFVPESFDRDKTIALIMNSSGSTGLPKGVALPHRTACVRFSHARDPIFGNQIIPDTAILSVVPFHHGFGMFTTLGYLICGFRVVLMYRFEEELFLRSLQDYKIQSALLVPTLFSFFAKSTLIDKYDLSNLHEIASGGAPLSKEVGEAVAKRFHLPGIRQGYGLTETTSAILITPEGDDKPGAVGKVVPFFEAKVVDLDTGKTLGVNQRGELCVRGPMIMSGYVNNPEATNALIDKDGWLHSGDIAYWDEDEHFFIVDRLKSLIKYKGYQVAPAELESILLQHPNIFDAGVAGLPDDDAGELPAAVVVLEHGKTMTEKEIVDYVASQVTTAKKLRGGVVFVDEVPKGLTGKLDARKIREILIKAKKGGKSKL
For `Nc1ccc(C(=O)O)c(O)c1`, the “activity change, negative = inhibition” value was 1.19%.

For `O=C1CN(/N=C/c2ccc([N+](=O)[O-])o2)C(=O)N1`, the “activity change, negative = inhibition” value was -12.1%.

Take `O=c1cc(-c2ccccc2)oc2ccccc12`: the Potency is 20.9 µM (active).

Turning to `C[S+](CC[C@H](N)C(=O)O)C[C@H]1O[C@@H](n2cnc3c(N)ncnc32)[C@H](O)[C@@H]1O` (stereo partly specified), the “activity change, negative = inhibition” value is 0.882%.

For the molecule `NCCO`, the “activity change, negative = inhibition” value is 0.755% [at 123 µM].

On to `Nc1ccc([N+](=O)[O-])cc1O`, for which the “activity change, negative = inhibition” value was -8.7% [at 123 µM].

Consider `O=C(O)[C@H](CC(=O)N1C[C@H]2CCCC[C@H]2C1)Cc1ccccc1`, for which the “activity change, negative = inhibition” value was -5.9%.

Take `C=CCCCCCCCCC(=O)O`: the “activity change, negative = inhibition” value was 2.22%.

Test system in another experiment: not listed separately
Briefly: S16 Schwann cell viability assay (CellTiter-Glo assay) (AID 624031).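 Further: native untransfected S16 rat Schwann cells; cellular ATP luminescence as a viability measure; plate controls were DMSO-treated cells for no effect and cell-free wells for full effect; nearly all actives have a fitted effect of over 70% in size.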 The settings on record: S16 rat Schwann cells viability, 24 h; series mostly up to 57.5 µM; activity change, negative = cytotoxicity: at the top concentration. In outline:
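Concentration-effect curves come from CellTiter-Glo luminescence of S16 rat Schwann cells after 24 h compound exposure. Each reading was normalized to DMSO wells (0%) and wells without cells, and curves were ranked by r2 and response magnitude.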
A general note: In ATP-based viability assays light output follows the ATP content of the culture.
Take `Nc1ccc(C(=O)O)c(O)c1`: the “activity change, negative = cytotoxicity” value was 9.14%.

For `O=C1CN(/N=C/c2ccc([N+](=O)[O-])o2)C(=O)N1`, the “activity change, negative = cytotoxicity” value was -3.27%.

With `C[S+](CC[C@H](N)C(=O)O)C[C@H]1O[C@@H](n2cnc3c(N)ncnc32)[C@H](O)[C@@H]1O` (stereo partly specified), the “activity change, negative = cytotoxicity” value was 0%.

Regarding `O=C(O)[C@H](CC(=O)N1C[C@H]2CCCC[C@H]2C1)Cc1ccccc1`, the “activity change, negative = cytotoxicity” value was -3.96%.

Consider `C=CCCCCCCCCC(=O)O`, for which the “activity change, negative = cytotoxicity” value was 4.64%.

Test system in the next experiment: not listed separately
Briefly: S16 Schwann cell PMP22 intronic element firefly luciferase assay (AID 624032).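 Further: plate controls were DMSO for no effect and PTC124 positive control mean for full effect; nearly all actives have a fitted effect of over 30% in size.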 The conditions noted are these: S16 rat Schwann cells, PMP22 element FLuc, 24 h; series mostly up to 57.5 µM; activity change, negative = inhibition: at the top concentration. In outline:
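Rat S16 Schwann cells stably carrying firefly luciferase driven by a PMP22 intronic element, in 10% FBS, treated 24 h at 37 C. ONE-Glo luminescence normalized to PTC124 control and DMSO (0%); curves classed by r2, magnitude and activity.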
Take `Nc1ccc(C(=O)O)c(O)c1`: the “activity change, negative = inhibition” value was -13.7%.

In the case of `O=C(O)[C@H](CC(=O)N1C[C@H]2CCCC[C@H]2C1)Cc1ccccc1`, the “activity change, negative = inhibition” value was -4.65%.

With `C=CCCCCCCCCC(=O)O`, the “activity change, negative = inhibition” value was 8.05%.
